From PubChem BioAssay
CHO-K1 Ca ag = nonselective activator or artifact in parental CHO-K1 cells | Fluo-8 calcium fluorescence; scaled to maximal ATP response, vehicle zero | activation, % at 3 µM | hit rate 0.48% among 360,000; in the data active = activation above about 15%;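 also: untransfected CHO-K1 host cells lacking M1 receptor as counterscreen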
CHRM1 antagonist = human CHRM1 antagonism | CHO-K1 hM1, Fluo-8 calcium fluorescence, ACh EC80 antagonist | inhibition, % at 3 µM | hit rate 1.3% among 360,000 | AID 588852;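 active = percent inhibition above its own plate's cutoff, namely the mean of that plate's compound wells plus 3 SD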;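 also: peak over basal fluorescence ratio during 140 s after agonist addition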
Target sequence (P11229 whole entry, looked up): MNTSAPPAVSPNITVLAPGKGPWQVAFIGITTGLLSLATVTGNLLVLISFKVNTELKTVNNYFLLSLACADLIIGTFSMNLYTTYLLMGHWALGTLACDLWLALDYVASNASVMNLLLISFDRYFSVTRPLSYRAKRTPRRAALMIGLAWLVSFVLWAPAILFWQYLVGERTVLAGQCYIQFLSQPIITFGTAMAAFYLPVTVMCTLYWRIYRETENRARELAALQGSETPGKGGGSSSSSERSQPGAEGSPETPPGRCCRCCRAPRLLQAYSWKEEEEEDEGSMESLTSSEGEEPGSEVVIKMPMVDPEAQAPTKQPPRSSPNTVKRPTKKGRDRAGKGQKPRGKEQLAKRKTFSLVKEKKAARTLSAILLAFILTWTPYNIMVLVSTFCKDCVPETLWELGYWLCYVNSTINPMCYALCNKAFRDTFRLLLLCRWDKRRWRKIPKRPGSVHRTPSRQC
CHRM1 PAM = human CHRM1 positive allosteric modulation; P11229; CHO-K1 hM1, Fluo-8 calcium fluorescence, ACh EC20; 0% = ACh EC20, 100% = maximal ACh; activation, % at 3 µM; hit rate 0.088% among 360,000; in the data active = activation above about 19%, passing the limit was not always enough
CHO-K1 Ca antag = M1 antagonist counterscreen hit in parental CHO-K1 cells; ATP-induced calcium, Fluo-8 fluorescence; inhibition, % at 3 µM; hit rate 0.6% among 360,000;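 active = inhibition above a per-plate cutoff, the plate's mean sample inhibition plus 3 SD, cut at about 24% in these data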
M1 PAM parental = counter-screen for M1 PAMs: effect in parental CHO-K1 cells; ATP EC20, Fluo-8 calcium fluorescence; 0% at ATP EC20, 100% at ATP max; activation, % at 3 µM; hit rate 0.02% among 360,000;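 active = activation above the run cutoff, the mean activation of all test compounds plus 3 SD, cut at about 40% in these data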;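 also: peak over basal fluorescence ratio in a 140 s read after ATP addition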
CHRM1 agonist = activates human CHRM1 receptor. P11229. CHO-K1 hM1, Fluo-8 calcium fluorescence, agonist mode; 0% DMSO, 100% acetylcholine EC100. activation, % at 3 µM. hit rate 0.33% among 360,000. AID 588814;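 active = activation above the run's mean compound activation plus 3 SD, cut at about 16% in these data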;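 also: peak over basal fluorescence ratio within a 140 s kinetic read after compound addition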
Each line names hits and unclear results; the compound was inactive in the other large screens. This is a sample that favours compounds with a hit; in the whole collection about 2.3% have one here.

CCCn1c(=O)[nH]c2ccccc21	none
Cc1ccc(-c2cccc(CN3CCN(C4CCN(C(C)C)CC4)C(CCO)C3)c2)o1 (stereo not drawn)	CHRM1 antagonist 31
O=c1[nH][nH]c2c1[C@H](c1ccc(F)cc1)O[C@H](CCC(F)(F)F)C2	none (no result: CHRM1 antagonist, CHRM1 PAM, CHRM1 agonist)
Cc1ccc(S(=O)(=O)N2CCCC2C(=O)n2nc(C)cc2C)cc1 (stereo not drawn)	none
Cc1c(CCOC(=O)C23CC4CC(CC(C4)C2)C3)sc[n+]1Cc1ccccc1	CHRM1 antagonist 64
O=C1/C(=C/c2cccnc2)Sc2ccccc21	CHRM1 PAM 25
Cc1ccc(NS(=O)(=O)c2ccc(-n3cccn3)cc2)nc1	CHO-K1 Ca antag 31
C1=C(CCNc2ncnc3c2[nH]c2ccccc23)CCCC1	CHO-K1 Ca ag 15.4, CHO-K1 Ca antag 29.2
COc1ccc2[nH]c3c(c2c1)CCN1C(=O)C(CC(=O)NCCN2CCOCC2)C[C@H](C(=O)N2CCOCC2)[C@@]31C (stereo partly drawn)	none
COc1ccc(C(=O)c2ccc([N+](=O)[O-])cc2)cc1S(=O)(=O)N1CCC(C(=O)O)CC1	none
COC(=O)c1ccc(OC)c(CSc2nnc(COc3ccccc3)o2)c1	none
CC(C)(C)C(=O)Nc1ccc(Sc2ccc([N+](=O)[O-])cc2)cc1	CHRM1 antagonist 35.3
Cc1cn(C2CC(O)C(CO)O2)c(=O)n(Cc2ccccc2)c1=O (stereo not drawn)	none
O=C(c1cc([N+](=O)[O-])ccc1N1CCOCC1)N1CCN(c2ccc([N+](=O)[O-])cc2)CC1	CHRM1 antagonist 32
CCc1ccc2oc(-c3ccc(OC)cc3)cc(=Nc3c(C)n(C)n(-c4ccccc4)c3=O)c2c1	CHRM1 antagonist 47
CCc1nnc(NC(=O)C2c3ccccc3Oc3ccccc32)s1	CHRM1 antagonist 37
C=CCc1cccc(/C=N/NC(=O)c2ccccc2OC)c1O	none
CC(C)CCN1CCN(Cc2nc3ccccc3s2)CC1CCO (stereo not drawn)	none
COc1cc(CN2CCC(C(=O)N3CCN(c4ccccc4F)CC3)CC2)cc(OC)c1O	CHO-K1 Ca antag 33
Cc1ccc(NC(=O)COc2ccccc2C(N)=O)cc1S(=O)(=O)N1CCCCCC1	CHRM1 antagonist 33, CHO-K1 Ca antag 27
CCO[C@@H]1OC(C(=O)NCc2ccccc2)=C[C@H](c2ccc(Br)cc2)[C@H]1CCCO	CHRM1 antagonist 67.9
O=C(N/N=C1\CCCCc2ccccc21)c1ccccn1	CHO-K1 Ca antag 29
O=C(NNC(=S)NC(=O)c1ccc(F)cc1)c1ccncc1	none
CCOCCC(=O)Nc1ccc2c(c1)c(=O)n(C)n2Cc1cccc(C(F)(F)F)c1	CHRM1 PAM 32
O=C(Nc1ccccc1)c1cc(C2CCCCN2C(=O)c2cccs2)on1 (stereo not drawn)	none
Cn1ccnc1CN1CCCCC1C(=O)Nc1ccc(Oc2cccnc2)cc1 (stereo not drawn)	none
O=C(CSc1nc2[nH]ncc2c(=O)n1-c1ccccc1)NCc1cccs1	none
O=C(CN1CCN(S(=O)(=O)c2ccc(Br)cc2)CC1)Nc1ccc2c(c1)OCO2	CHO-K1 Ca ag 22
CC1(C(=O)NS(=O)(=O)C2CC2)CCCN(C(=O)COCc2ccccc2)C1 (stereo not drawn)	none
COc1cccc(C(=O)Nc2cc(C)ccc2NC(=O)COc2ccccc2)c1	CHRM1 antagonist 48
CC(=O)c1ccc(S(=O)(=O)Nc2ccc(C(=O)NCC(c3cccs3)N3CCOCC3)cc2)cc1 (stereo not drawn)	none
CN(C)C(CNC(=O)c1cccc(NS(=O)(=O)c2ccc(Br)cc2)c1)c1ccco1 (stereo not drawn)	CHRM1 antagonist 70
Cc1ccc(C)c(NC(=O)Cn2cc(C(=O)C3CC3)c3ccccc32)c1	CHO-K1 Ca antag 25
Cc1ccc(C(C(=O)NCc2ccc(F)cc2)N(CCCO)C(=O)C2COc3ccccc3O2)o1 (stereo not drawn)	CHO-K1 Ca ag 19
COCCN(CC(=O)Nc1cccc(C)c1C)C(=O)c1oc2ccccc2c1C	none
CCOC(=O)N1CCN(c2ncnc3c2[nH]c2ccc(OC)cc23)CC1	none
